# Assay results as given in PubChem BioAssay (NCI).
# “And” between values parts separate entries of the source, which are not always exact repeats. Identical values can stand only once. This is part of a sample that, as a whole, favours compounds with a hit. Of some 83,000 tested, about 20% had one in any assay.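 In brief: 96-well plates, 48 h treatment, single concentration, percent growth endpoint.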 The source made the active and inactive calls. The calls were made as follows: active = growth percent below 10; inactive = the rest.
# Tested on: MDA-MB-468 breast
# Assay: NCI-60 one-dose screen, 48 h (100 = growth as untreated, 0 = no growth, -100 = all killed)
# Details: 10 µM unless noted
row,Compound,growth
1,CNC1=CC(=O)c2c(C(=O)OC)c(C)[n+]([O-])c(C)c2C1=O,34.7% (inactive)
2,CCn1cc(C(=O)NNC(=S)Nc2ccc(C)cc2)c(=O)c2ccc(C)nc21,88% (inactive)
3,O=C(COCc1c(-c2ccccc2)no[n+]1[O-])Nc1nc(-c2ccc(Cl)cc2)cs1,100% (inactive)
4,N#Cc1c(N)nc(NCCO)nc1-c1ccc(F)cc1,102% (inactive)
5,C=C(C)[C@@H]1CC[C@]2(c3ncc(C)o3)CC[C@]3(C)[C@H](CC[C@@H]4[C@@](C)(CCC#N)[C@H](C(=C)C)CC[C@]43C)[C@@H]12,-63% [100 µM] (active)
6,Cn1cnc([N+](=O)[O-])c1Sc1ncnc2nc[nH]c12,-4.47% (active) and 77.7% (inactive)
